PubChem BioAssay (Tox21)
Results filed as inconclusive are left out. A call without a number means that no potency is given here. Activity calls are given as the source filed them. Unless noted, the call rests on the fitted dose curve; in most records, active means well fitted curve in the direction sought with a large enough effect in the repeat runs; inconclusive means weak or mixed curves; inactive means no such curve, though single readings can be large; an effect the other way counts as inactive or inconclusive.

How the values were obtained:
[1] = qHTS assay to identify small molecule antagonists of the retinoid acid receptor (RAR) signaling pathway - cell viability counter screen (AID 1159551); further: nearly all actives have a fitted effect of over 35% in size
Outline: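 C3RL4 RARE-luciferase cells, 1,000/well, incubated overnight, then dosed with compound plus 1 uM retinol (final). After 6 hr at 37 C, viability read by CellTiter-Glo ATP luminescence following 30 min at room temperature.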

[2] = qHTS assay to identify small molecule agonists of the retinoic acid receptor (RAR) signaling pathway (AID 1159553); further: potency means the concentration at half of the fitted maximal effect
Outline: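 C3RL4 RARE-luciferase cells were seeded at 1,000/well and grown overnight at 37 C, then exposed to compounds for 6 hr at 37 C, 5% CO2. Luciferase reagent was added and luminescence was read after 30 min at room temperature.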

[3] = qHTS assay to identify small molecule antagonists of the estrogen related receptor (ERR) signaling pathway from Tox21 library - cell viability counter screen (AID 1224834); further: nearly all actives have a fitted effect of over 30% in size; further: potency means the concentration at half of the fitted maximal effect
Outline: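 ERR reporter cells, 2,000 per well, rested 6 h, then exposed to compound in DMSO for 17.5 hours at 37 C. Viability read as fluorescence after 30 min with CellTiter-Fluor.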

[4] = molecular target: Luciferin 4-monooxygenase (Photinus pyralis) (UniProt P08659); test: qHTS assay to identify small molecule inhibitors of firefly luciferase (AID 1224835); further: nearly all actives have a fitted effect of over 25% in size; further: potency means the concentration at half of the fitted maximal effect
Outline: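 Biochemical qHTS: compounds run as interplate titrations against purified firefly enzyme, with D-luciferin and ATP each at its KM concentration. Light output recorded by CCD imaging.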

[5] = qHTS assay to identify small molecule agonists of the constitutive androstane receptor (CAR) signaling pathway - cell viability counter screen (AID 1224836); further: series mostly up to about 92 µM; nearly all actives have a fitted effect of over 45% in size
Outline: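 HepG2 cells stably carrying hCAR and a CYP2B6-2.2kb reporter; 15-concentration compounds plus PK11195 (final 0.75 uM), 23 hr at 37 C/5% CO2. Viability read by CellTiter-Fluor fluorescence.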

[6] = qHTS assay to identify small molecule antagonists of the constitutive androstane receptor (CAR) signaling pathway - cell viability counter screen (AID 1224837); further: series mostly up to about 92 µM; nearly all actives have a fitted effect of over 45% in size
Outline: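 HepG2 cells stably carrying hCAR and CYP2B6-2.2kb reporter, stimulated with 50 nM CITCO and compounds at 15 concentrations for 23 h at 37 C. Viability measured by CellTiter-Fluor fluorescence.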

[7] = molecular target: Nuclear receptor subfamily 1 group I member 3 (Homo sapiens) (UniProt Q14994); test: qHTS assay to identify small molecule agonists of the constitutive androstane receptor (CAR) signaling pathway (AID 1224839); further: nearly all actives have a fitted effect of over 15% in size; further: potency means the concentration at half of the fitted maximal effect
Outline: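 HepG2 cells stably co-transfected with hCAR and a CYP2B6-2.2kb luciferase reporter; compounds at 15 concentrations with 0.75 uM PK11195 present. After 24 hr at 37 C, luciferase read by ONE-Glo luminescence.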

[8] = qHTS assay to identify small molecule antagonists of the estrogen related receptor signaling pathway with the pleiotropic PPARgamma coactivator (PGC) from Tox21 10K library - cell viability counter screen (AID 1224840; active means well fitted cell-killing curve with a large enough effect in the repeat runs, not every such curve was filed as active; further: nearly all actives have a fitted effect of over 40% in size)
Outline: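 PGC/ERR cells (2,000/well) plated 6 h, then compound-treated for 17.5 h at 37 C. Viability measured by CellTiter-Fluor fluorescence after 30 min at 37 C, multiplexed with the pathway assay.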

[9] = qHTS assay to identify small molecule agonists of the estrogen related receptor signaling pathway with the pleiotropic PPARgamma coactivator (PGC) from Tox21 10K library (AID 1224842); further: nearly all actives have a fitted effect of over 15% in size; further: potency means the concentration at half of the fitted maximal effect
Outline: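 PGC/ERR reporter cell line, 2,000 cells per well, incubated 6 h at 37 C before 23 nL compound in DMSO was added. After 18 h at 37 C, One-Glo luminescence read following 30 min at room temperature.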

[10] = molecular target: Thyrotropin receptor (Homo sapiens) (UniProt P16473); test: qHTS assay to identify small molecule agonists of the thyroid stimulating hormone receptor (TSHR) signaling pathway (AID 1224843; calls by dose curve; further: nearly all actives have a fitted effect of over 45% in size)
Outline: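 Steps: seed 800 TSHR-HEK293 cells per well; add test compound and hold 30 min at ambient temperature; dispense cAMP-d2 then anti-cAMP cryptate; incubate 1 h at ambient; measure fluorescence intensity.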

[11] = molecular target: Nuclear receptor subfamily 1 group I member 3 (Homo sapiens) (UniProt Q14994); test: qHTS assay to identify small molecule antagonists of the constitutive androstane receptor (CAR) signaling pathway (AID 1224838); further: nearly all actives have a fitted effect of over 40% in size
Outline: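 HepG2 cells stably carrying hCAR and a CYP2B6-2.2kb luciferase reporter, seeded 4 hrs before compound (15 concentrations). Stimulated with 50 nM CITCO for 24 hr at 37 C. ONE-Glo luminescence read after 30 min at room temperature.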

[12] = qHTS assay to identify small molecule antagonists of the estrogen related receptor signaling pathway with the pleiotropic PPARgamma coactivator (PGC) from Tox21 10K library (AID 1224841; call rule not given here; further: series mostly up to about 92 µM; actives are mostly falling curves and most rising ones were filed inactive; nearly all actives have a fitted effect of over 50% in size)
Outline: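 PGC/ERR cell line, 2,000 cells/well, pre-incubated 6 hours at 37 C, then exposed to compounds for 18 hours at 37 C; luciferase read with One-Glo luminescence after 30 min at room temperature.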

[13] = qHTS assay to identify small molecule antagonists of the retinoic acid receptor (RAR) signaling pathway (AID 1159552; further: nearly all actives have a fitted effect of over 50% in size; further: potency means the concentration at half of the fitted maximal effect)
Outline: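 Retinol signaling pathway inhibitors screened in C3RL4 RARE-luciferase reporter cells seeded overnight at 37 C, then compounds added with 1 uM (final) retinol as pathway substrate. After 6 hr at 37 C, luciferase luminescence read after 30 min at room temperature.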

[14] = qHTS assay to identify small molecule antagonists of the estrogen related receptor (ERR) signaling pathway - cell viability counter screen (AID 1224818); further: series mostly up to about 46 µM
Outline: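 ERR cells, 2,000 per well, compound added after 6 h and incubated 17.5 h at 37 C. Viability read by CellTiter-Fluor fluorescence after a further 30 min at 37 C.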

[15] = qHTS assay to identify small molecule antagonists of the estrogen related receptor signaling pathway with the pleiotropic PPARgamma coactivator (PGC) cell viability counter screen (AID 1224822; further: series mostly up to about 46 µM)
Outline: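 PGC/ERR cells rested 6 h, then compound-treated 17.5 h at 37 C. CellTiter-Fluor added for 30 min at 37 C, viability measured by fluorescence intensity.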

Sequence of Thyrotropin receptor (Homo sapiens) (P16473 whole entry, looked up): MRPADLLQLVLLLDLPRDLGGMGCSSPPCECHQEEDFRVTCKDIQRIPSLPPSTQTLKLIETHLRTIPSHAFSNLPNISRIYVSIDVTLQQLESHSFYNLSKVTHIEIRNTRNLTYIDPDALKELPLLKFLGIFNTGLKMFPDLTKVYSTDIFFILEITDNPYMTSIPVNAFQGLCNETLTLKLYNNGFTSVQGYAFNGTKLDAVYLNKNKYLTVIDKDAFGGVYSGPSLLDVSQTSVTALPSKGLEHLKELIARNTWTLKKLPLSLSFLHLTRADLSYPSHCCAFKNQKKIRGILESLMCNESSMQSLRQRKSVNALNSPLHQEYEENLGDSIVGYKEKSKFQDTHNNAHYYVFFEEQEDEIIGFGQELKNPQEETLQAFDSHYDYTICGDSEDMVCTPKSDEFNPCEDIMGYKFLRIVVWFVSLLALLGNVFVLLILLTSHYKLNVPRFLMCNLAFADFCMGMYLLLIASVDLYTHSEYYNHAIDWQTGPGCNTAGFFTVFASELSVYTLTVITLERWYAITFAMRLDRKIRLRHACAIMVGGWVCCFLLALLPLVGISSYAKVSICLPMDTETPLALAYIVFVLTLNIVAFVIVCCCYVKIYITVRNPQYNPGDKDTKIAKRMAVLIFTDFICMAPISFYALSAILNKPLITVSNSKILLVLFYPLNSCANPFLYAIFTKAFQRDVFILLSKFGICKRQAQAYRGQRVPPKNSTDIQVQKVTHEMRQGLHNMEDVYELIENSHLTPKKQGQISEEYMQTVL
Sequence of Luciferin 4-monooxygenase (Photinus pyralis) (P08659 whole entry, looked up): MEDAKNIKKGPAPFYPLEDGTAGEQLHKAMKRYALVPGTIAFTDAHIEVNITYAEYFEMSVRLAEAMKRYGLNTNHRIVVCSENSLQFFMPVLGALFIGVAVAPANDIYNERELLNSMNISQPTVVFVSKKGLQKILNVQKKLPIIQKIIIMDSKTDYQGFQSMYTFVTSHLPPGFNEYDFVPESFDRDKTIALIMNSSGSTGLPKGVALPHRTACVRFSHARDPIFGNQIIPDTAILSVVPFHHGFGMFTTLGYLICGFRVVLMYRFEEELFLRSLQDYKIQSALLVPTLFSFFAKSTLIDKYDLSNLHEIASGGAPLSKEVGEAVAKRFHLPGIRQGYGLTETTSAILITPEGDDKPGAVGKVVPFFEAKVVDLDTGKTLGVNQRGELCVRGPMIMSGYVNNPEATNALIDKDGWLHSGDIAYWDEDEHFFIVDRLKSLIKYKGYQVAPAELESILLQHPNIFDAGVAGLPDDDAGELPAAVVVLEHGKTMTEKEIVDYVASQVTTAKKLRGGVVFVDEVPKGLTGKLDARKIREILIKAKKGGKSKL
Sequence of Nuclear receptor subfamily 1 group I member 3 (Homo sapiens) (Q14994 whole entry, looked up): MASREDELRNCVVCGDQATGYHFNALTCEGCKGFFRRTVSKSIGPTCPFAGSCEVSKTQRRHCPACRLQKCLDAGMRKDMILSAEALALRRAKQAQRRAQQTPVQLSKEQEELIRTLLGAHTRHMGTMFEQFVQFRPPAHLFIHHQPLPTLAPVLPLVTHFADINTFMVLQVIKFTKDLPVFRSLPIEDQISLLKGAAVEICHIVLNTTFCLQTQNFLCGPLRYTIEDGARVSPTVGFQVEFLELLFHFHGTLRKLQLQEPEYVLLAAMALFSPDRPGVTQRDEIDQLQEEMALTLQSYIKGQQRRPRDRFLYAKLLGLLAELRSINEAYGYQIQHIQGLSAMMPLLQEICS

SMILES	Potency [1]	Potency [2]	Potency [3]	Potency [4]	Potency [5]	Potency [6]	Potency [7]	Potency [8]	Potency [9]	Potency [10]	Potency [11]	Potency [12]	Potency [13]	outcome [14]	outcome [15]
CNCC[C@@H](Oc1ccccc1C)c1ccccc1	inactive	inactive	inactive	inactive	inactive	inactive	inactive	inactive	inactive	inactive					
CC[C@H](C)[C@H](N)C(=O)O			inactive	inactive	inactive	inactive	inactive		inactive	inactive	inactive	inactive			
C[C@H](CCC(=O)O)[C@H]1CC[C@H]2[C@@H]3[C@H](O)C[C@@H]4C[C@H](O)CC[C@]4(C)[C@H]3CC[C@]12C	inactive	inactive		79.9 µM (active)	inactive			inactive		inactive	inactive	inactive	inactive		
CCCCc1cc2ccccc2c(OCCN(C)C)n1	inactive	inactive	inactive	inactive	inactive	inactive		inactive		inactive					
CCCCOc1ccc(CC(=O)NO)cc1		29.8 µM (active)	18.8 µM (active)	inactive			inactive	inactive			inactive		inactive		
CCC(C)N(C)C(=O)c1cc2ccccc2c(-c2ccccc2Cl)n1 (stereo unspecified)	inactive			inactive	inactive	inactive		inactive						inactive	inactive
Cc1ccc2c(ccc3ccccc32)c1	inactive			31.8 µM (active)	inactive	inactive		inactive		inactive	inactive		inactive		
CC1=CCC(C(C)C)C=C1 (stereo unspecified)	inactive			inactive	inactive	inactive	inactive				inactive				
C=CCCCCCC	inactive		inactive	inactive	inactive	inactive	inactive	inactive		inactive		inactive	inactive		
O=C=NC1CCC(CC2CCC(N=C=O)CC2)CC1 (stereo unspecified)	inactive		inactive	inactive	inactive	inactive	inactive			inactive					
CN1CCC(OC(c2ccccc2)c2ccccc2)CC1		inactive	inactive	inactive	inactive					inactive	inactive		inactive		
C1CCC2OC2C1 (stereo unspecified)	inactive	inactive		inactive	inactive	inactive		inactive		inactive			inactive		
C=CC[N+]1([C@H]2C[C@H]3[C@@H]4CC[C@H]5C[C@H](OC(C)=O)[C@@H](N6CCCCC6)C[C@]5(C)[C@H]4CC[C@]3(C)[C@H]2OC(=O)CC)CCCCC1	inactive	inactive	inactive	inactive	inactive		inactive	inactive		inactive					
COC(=O)CSc1cc(N=c2sc(=O)n3n2CCCC3)c(F)cc1Cl	inactive			inactive	inactive	inactive	inactive	inactive		inactive					
CCN(CC)CCNC(C(=O)OCCC(C)C)c1ccccc1 (stereo unspecified)	inactive			inactive	inactive	inactive	inactive	inactive		inactive		inactive			
Oc1ccc(Cc2ccccc2)cc1	inactive	inactive		65.7 µM (active)	inactive		56.6 µM (active)	inactive		inactive	inactive	inactive	inactive		

SMILES	Potency [1]	Potency [2]	Potency [3]	Potency [4]	Potency [5]	Potency [6]	Potency [7]	Potency [8]	Potency [9]	Potency [10]	Potency [11]	Potency [12]	Potency [13]	outcome [14]	outcome [15]
C[C@@H](C1=C(CCN(C)C)Cc2ccccc21)c1ccccn1	inactive	inactive		inactive	inactive	inactive		inactive		inactive			inactive		
Oc1ccc(Sc2ccc(O)cc2)cc1	inactive				inactive	inactive	57.2 µM (active)	inactive			inactive		inactive		
Nc1ccc(C(=O)Nc2ccccc2N)cc1			inactive		inactive		inactive	inactive		inactive			inactive		
O=C(CC(=O)c1ccccc1)c1ccccc1	inactive	8.27 µM (active)		6.06 µM (active)	inactive	inactive		inactive	29.3 µM (active)	inactive		inactive			
COC(Cc1ccccc1)OC		inactive	inactive	inactive	inactive		inactive	inactive		inactive			inactive		
O=C1c2cccc(O)c2C(=O)c2c(O)cc(CO)cc21				inactive	inactive	inactive	inactive	inactive	inactive	inactive		inactive	inactive		
COc1ccccc1OC(=O)Oc1ccccc1OC	inactive		inactive	inactive	inactive	inactive	inactive	inactive		inactive	inactive				
CCCC(C)C	inactive	inactive		inactive	inactive	inactive				inactive			inactive		
CN1CCC(=C2c3ccccc3CCc3sccc32)CC1	inactive			inactive	inactive	inactive	inactive		inactive	inactive		inactive			
CCOC(=O)[C@H](CCc1ccccc1)N[C@H]1CCc2ccccc2N(CC(=O)O)C1=O	inactive		26.6 µM (active)	inactive	inactive	inactive	inactive			inactive	inactive		29.8 µM (active)		
CCCCCCc1ccc(N)cc1	inactive				inactive	inactive	inactive	inactive		inactive	inactive	inactive	inactive		
Cc1cc(CC(=O)O)c(C)n1-c1ccc(Cl)cc1	inactive	inactive		inactive	inactive	inactive		inactive	inactive			inactive	inactive		
O=c1c2ccccc2nnn1CCl			inactive	inactive	inactive	inactive		inactive		inactive	inactive		inactive		
COC(=O)C(C)=O	inactive		inactive	inactive	inactive	inactive	inactive			inactive		inactive			
CCC(=O)OC(C)(C)C1CC=C(C)CC1 (stereo unspecified)		inactive	inactive	inactive	inactive		inactive	inactive		inactive	inactive	inactive	inactive		
CN(C)CCCOc1nn(Cc2ccccc2)c2ccccc12	inactive			inactive		inactive		inactive	inactive	inactive	inactive	inactive			
